Screening data: PubChem BioAssay, National Center for Advancing Translational Sciences (NCATS)
Hits are enriched below; roughly 5.7% of the tested compounds scored in any of these assays.
HepG2 viability = qHTS for Inhibitors of TGF-b: Cytotox Counterscreen; 0.76% of 410,000 active; AID 588856, 2011; Potency, µM (titrated, usually from 46.1 µM), inactives show top-dose activity change, negative = cytotoxicity, most hits filed as cytotoxic; HepG2 CAGA-GFP viability, ATP luminescence, 18 h; also: potency is read from the fitted curve at half-maximal effect
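CellTiter-Glo luminescence gave cytotoxicity after 18 hours at 37 degrees C. The cells were HepG2 CAGA-GFP in 1% FBS DMEM, stimulated with 500 pg/mL TGF-beta after compound addition. %Activity was normalised to no-cell wells (complete cell-killing) and DMSO (no toxicity), and curves were fitted and classified.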
S2 tox = Viability Counterscreen for Primary qHTS for Inhibitors of ATXN expression. S2 cells (HEK-293 line with an ATXN2-luciferase reporter) viability, CellTiter-Fluor protease fluorescence, 24 h. Potency, µM (doses to about 56.7 µM), usual class: cytotoxic. 0.49% of 400,000 active. AID 651635, 2014; also: potency is read from the fitted curve at half-maximal effect; nearly all actives have a fitted effect of over 40% in size
ATXN2 expr inh = Primary qHTS for Inhibitors of ATXN expression; 0.72% of 360,000 active; HEK-293 ATXN2-luciferase reporter, luminescence, 24 h; Potency, µM (top dose mostly 57 µM), for inactives: at the top dose activity change, negative = inhibition, most hits filed as inhibitors; also: potency is read from the fitted curve at half-maximal effect; % is scaled to controls: 0 for no effect and ±100 for the full control effect; nearly all actives have a fitted effect of over 55% in size
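ATXN2-luciferase reporter cells (luciferase flanked by upstream and downstream ATXN2 gene portions) were treated 24 h at 37 °C with compounds at up to 57 uM. SteadyGlo luminescence gave expression; GF-AFC fluorescence gave viability.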
IL1B secr inh = qHTS for Inhibitors of Inflammasome Signaling: IL-1-beta AlphaLISA Primary Screen. THP-1 LPS/ATP IL-1B secretion, AlphaLISA, 16 h; hits give low values. activity change, % at 57.5 µM. 4.7% of 360,000 active; in the data active = activity change below about -50%; inconclusive = mostly about -30% to -49%; also: % is scaled to controls: 0 for no effect and ±100 for the full control effect
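Secreted IL-1B measured by AlphaLISA bead assay after 16 h compound exposure of THP-1 cells; compounds (final up to 57.5 uM) added 1 h before LPS (250 ng/mL) and ATP (1.25 mM) stimulation; lower signal means less secretion.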
TGFb inhibitor = qHTS for Inhibitors of TGF-b. HepG2 CAGA-GFP TGF-b/SMAD3 reporter, GFP fluorescence, 18 h; TGF-beta stimulated, 500 pg/mL final. Potency, µM (series often up to 46.1 µM), for inactives: at the top dose activity, negative = inhibition, most hits filed as inhibitors. 1.2% of 410,000 active; also: potency is read from the fitted curve at half-maximal effect; % is scaled to controls: 0 for no effect and ±100 for the full control effect; nearly all actives have a fitted effect of over 65% in size
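Per well, imaged GFP fluorescence of HEPG2 CAGA-GFP cells gives the signal; cells get compound, then TGF-beta (500 pg/mL final), 18 h at 37 degrees C; %Activity versus -TGF-beta and +DMSO controls.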
Active calls of the source: *. Unless noted, calls follow the shape of the dose curve; as a rule, active = well fitted curve in the direction sought with a large enough effect; inconclusive = small, poorly fitted or top-dose-only effect, or another doubt; inactive = no such curve, though single readings can be large; an effect the other way counts as inactive or inconclusive.

`O=C(O)CCSc1ncnc2sc(-c3ccccc3)cc12` gave HepG2 viability -16%, S2 tox inactive, ATXN2 expr inh 2µM*, IL1B secr inh 8 and TGFb inhibitor 16%.
Screening C[C@H](CO)N1C[C@H](C)[C@@H](CN(C)Cc2ccc(Oc3ccccc3)cc2)Oc2c(NC(=O)C3CC3)cccc2C1=O returned HepG2 viability -50%, S2 tox inconclusive, ATXN2 expr inh inconclusive, IL1B secr inh -75* and TGFb inhibitor inconclusive.
CCOC(=O)c1c(CSc2ccccc2)n(C)c2ccc(O)c(CN3CCN(C)CC3)c12 was read as HepG2 viability -31%, S2 tox inconclusive, IL1B secr inh 0 and TGFb inhibitor inconclusive.
Screening O=c1cnc2ccccc2n1Cc1ccc(Br)cc1 returned HepG2 viability -34%, S2 tox inactive, ATXN2 expr inh 2%, IL1B secr inh 4 and TGFb inhibitor -15%.
`COc1cc(C=C(c2nc3ccccc3s2)c2nc3ccccc3s2)ccc1O` gave HepG2 viability -33%, S2 tox inconclusive, ATXN2 expr inh -10%, IL1B secr inh -90* and TGFb inhibitor inconclusive.
Cc1ccc(CNC(=O)CSc2c3c(nc4cc(Cl)ccc24)CCCC3)o1 was read as HepG2 viability -39%, S2 tox inactive, ATXN2 expr inh -18%, IL1B secr inh -68* and TGFb inhibitor inconclusive.
Screening CCCC[C@@H]1CNCCN1CCc1cc(C(F)(F)F)cc(C(F)(F)F)c1 returned HepG2 viability -115%, S2 tox 35µM*, ATXN2 expr inh inconclusive, IL1B secr inh -61* and TGFb inhibitor inconclusive.
Screening Cc1ccc(OCc2nc(-c3ccccn3)no2)c(Br)c1 returned HepG2 viability -37%, S2 tox inactive, ATXN2 expr inh -39%, IL1B secr inh -7 and TGFb inhibitor -3%.
NS(=O)(=O)c1ccc(N2N=C(c3ccccc3)CC2c2cccc(F)c2)cc1 (stereo unspecified) was read as HepG2 viability -83%, S2 tox inactive, ATXN2 expr inh 2%, IL1B secr inh inconclusive and TGFb inhibitor inconclusive.
For O=C(O)c1ccc(CSc2nnc(-c3ccc(Cl)cc3)o2)cc1 the results were HepG2 viability 4%, S2 tox inactive, ATXN2 expr inh 14%, IL1B secr inh 47 and TGFb inhibitor 9%.
O=C(c1cccc(Cn2cccn2)c1)N1CCC(n2c(C3CCCO3)nc3cc(C(F)(F)F)ccc32)CC1 (stereo unspecified) was read as S2 tox inactive.
For O=C(Cc1ccc(Cl)cc1)c1c[nH]c(C(=O)NCc2cccnc2)c1 the results were HepG2 viability 7%, S2 tox 2.5µM*, IL1B secr inh 0 and TGFb inhibitor -28%.
`c1ccc2nc3c(ccc4ccccc43)cc2c1` gave HepG2 viability -33%, S2 tox inactive, ATXN2 expr inh 99%, IL1B secr inh 7 and TGFb inhibitor 0%.
Screening O=C(N/N=C\c1ccc([N+](=O)[O-])o1)C1COc2ccccc2O1 (stereo unspecified) returned HepG2 viability -146%, S2 tox inactive, ATXN2 expr inh -31%, IL1B secr inh -15 and TGFb inhibitor 16µM*.
For CN(C)c1cccc2c1c(NC(=O)Nc1ccc(F)cc1F)nn2C the results were HepG2 viability -15%, S2 tox inactive, IL1B secr inh -53* and TGFb inhibitor -24%.
O=C1CC2(CCCC2)CC(=O)N1 was read as S2 tox inactive and ATXN2 expr inh 8%.
CC1(Cc2ccc(OC(F)(F)F)cc2)C(=O)Nc2c(Cl)ccc(Cl)c21 (stereo unspecified) was read as HepG2 viability -113%, S2 tox inconclusive, ATXN2 expr inh inconclusive, IL1B secr inh 48 and TGFb inhibitor 16µM*.
Cc1ccc(OCCn2cc(C(=S)N3CCCC3)c3ccccc32)cc1C was read as HepG2 viability 16µM*, S2 tox inconclusive, ATXN2 expr inh -15%, IL1B secr inh -15 and TGFb inhibitor -18%.
For O=C(CSc1nc2nn(-c3ccccc3)c(=O)c-2c2n1CCCCC2)NCCCc1ccccc1 the results were HepG2 viability 1%, S2 tox inactive, ATXN2 expr inh 9%, IL1B secr inh -60* and TGFb inhibitor inconclusive.
